# cardiac RTF act: cardiac RTF calcium sensitivity activators, primary screen, biochemical, IANBD-TnC fluorescence, EC20 calcium; 340,000 compounds, 0.24% hits; IANBD-labeled TnC RTF fluorescence at EC20 calcium; 0% EC20 calcium, 100% full calcium; activation, % at 7.2 µM;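 active means activation above the mean over all tested compounds plus 3 SD, cut at about 30% in these data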;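 further: rise in fluorescence read as greater calcium sensitivity of cardiac thin filaments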
# Keap1-Nrf2 PPI: Keap1-Nrf2 protein-protein interaction inhibitors, primary screen, biochemical, fluorescence polarization, single point; Keap1 Kelch-Nrf2 peptide fluorescence polarization, 1536-well; AID 504523, 2011; inhibition, % at 9.4 µM; Kelch-like ECH-associated protein 1 (Homo sapiens), Q14145; 340,000 compounds, 0.15% hits; in the data active means inhibition above about 12%;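 further: human Keap1 Kelch domain with fluorescein labeled Nrf2 9mer peptide probe; 0% = neutral control wells and 100% = peptide positive control; higher means more block of Keap1 binding to Nrf2 peptide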
# Target sequence (Q14145 whole entry, looked up, the tested form may be a part): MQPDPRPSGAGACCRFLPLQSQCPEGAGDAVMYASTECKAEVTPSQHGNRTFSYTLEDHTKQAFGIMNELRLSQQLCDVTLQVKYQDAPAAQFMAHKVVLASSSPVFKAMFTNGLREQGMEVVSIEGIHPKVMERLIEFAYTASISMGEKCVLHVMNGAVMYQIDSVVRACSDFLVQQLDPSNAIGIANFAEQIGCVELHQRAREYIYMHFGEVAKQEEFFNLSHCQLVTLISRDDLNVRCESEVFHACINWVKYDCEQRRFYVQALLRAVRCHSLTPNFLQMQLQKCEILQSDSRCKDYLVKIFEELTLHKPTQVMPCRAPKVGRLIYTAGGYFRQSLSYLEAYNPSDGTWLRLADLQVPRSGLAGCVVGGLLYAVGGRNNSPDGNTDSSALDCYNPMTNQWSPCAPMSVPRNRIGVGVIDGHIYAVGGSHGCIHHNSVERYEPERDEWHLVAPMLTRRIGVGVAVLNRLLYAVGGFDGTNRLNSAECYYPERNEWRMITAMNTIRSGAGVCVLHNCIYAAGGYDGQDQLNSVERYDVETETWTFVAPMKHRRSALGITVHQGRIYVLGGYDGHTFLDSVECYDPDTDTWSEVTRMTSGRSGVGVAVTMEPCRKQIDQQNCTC
# LANA-H2B inh: blockers of LANA interaction with H2A/H2B – biochemical, FP readout, HTS, primary screen; Protein LANA1 (Human herpesvirus 8 type P (isolate GK18)), Q9QR71; cell-free LANA-H2A/H2B peptide, fluorescence polarization; inhibition, % (test concentration not listed); 320,000 compounds, 0.6% hits; AID 2629, 2010; in the data active means inhibition mostly above about 10%, no sharp cut-off; inactive means mostly below about 6.7%
# RTF Ca sens inh: cardiac RTF calcium sensitivity inhibitors, primary screen, biochemical, IANBD-TnC fluorescence, EC70 calcium | IANBD-labeled cardiac RTF, Ca2+ fluorescence | inhibition, % at 7.15 µM | 340,000 compounds, 0.12% hits | AID 493244, 2011;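 active means inhibition above the mean inhibition of all tested compounds plus 3 SD, cut at about 17% in these data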;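 further: assay run at fixed EC70 calcium of 1.6 mM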
# LANA DNA inh: inhibitors of KSHV C-LANA binding to DNA, primary screen, biochemical, fluorescence polarization, FAM-LBS DNA, MBP-C-LANA, single point. Kaposi's sarcoma herpesvirus LANA C-terminal domain (residues 932-1162) DNA binding. inhibition, % at 9 µM. 340,000 compounds, 0.078% hits. AID 504423, 2011;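 active means highest replicate inhibition at or above 60% at 9 µM, even if other replicates fall short; inactive means all replicates below 60% inhibition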;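 further: 0% = neutral control wells and 100% = 4 µM acridine orange control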
# The depositor's hits bear a star; i = inactive; ? = inconclusive; . = no result given; + = active, no number. Most compounds without a hit are left out; they make up all but 0.98% or so of the library.
SMILES,cardiac RTF act,Keap1-Nrf2 PPI,LANA-H2B inh,RTF Ca sens inh,LANA DNA inh
CCOc1cc(C2C3=C(CCCC3=O)Nc3nc(C(=O)OC)nn32)ccc1OC (configuration not stated),0.4,-5.3,19.6*,-13.6,-2.6
CC(C(=O)Nc1cccc([N+](=O)[O-])c1)N1C(=O)NC2(CCCC2)C1=O (configuration not stated),-3.9,1.1,1.2,1.1,-0.4
CCCCCOc1ccc(C2NC(=O)NC2=O)cc1 (configuration not stated),2.3,0.5,6.1,-3.5,1.7
Cc1ccc2nc(/C(C#N)=C/c3ccc(-c4ccccc4C(=O)O)o3)[nH]c2c1,27.5,-43.7,-6.6,-37.1,-8.9
Cc1cc(C)cc(NC(=O)C(=S)NCc2ccccc2)c1,-3.4,-0.4,42.8*,11.1,0.7
O=C(CCN1C(=O)/C(=C/c2ccco2)SC1=S)Nc1ccc(C(=O)O)c(O)c1,-6.1,-2.5,6.8,-0.1,88.5*
COc1ccc(-c2cc(C(=O)N3CCCCCC3)c3cc(C)ccc3n2)cc1,-5.9,0.3,-0.6,-2.6,-1.2
CN1CCC/C1=C/C=C1\SC(=S)NC1=O,471.1*,-172.5,-4.8,i,-44.5
COc1ccc(C(=O)Nc2cc(C(C)=O)c(C)oc2=O)cc1,0.2,-1.3,0.3,-10.6,-0.7
COc1cccc(CNC(=O)CCCc2c[nH]c3ccccc23)c1,-4.3,-0.2,3.3,-0.1,-0.3
O=C(CS(=O)c1cccc(C(F)(F)F)c1)Nc1ccccc1Cl (configuration not stated),-4.6,0.2,-1.0,-9.2,3.4
CCOC(=O)C1CCCN(C(=O)CCc2nnc(-c3ccc(C(C)=O)s3)o2)C1 (configuration not stated),-1.6,-5.8,-0.4,-2.4,0.0
O=C(Cn1ccc2cc(S(=O)(=O)N3CCCC3)ccc21)NCc1ccco1,-4.3,1.0,3.4,-0.8,-0.9
CCN(CCn1cccn1)Cc1nc(-c2ccc(OC)cc2)no1,7.8,-1.9,+,13.9,-0.3
CCN1CC=C2C(C#N)=C(N)C(C#N)(C#N)C(c3cc(Cl)ccc3Cl)C2C1 (configuration not stated),39.2*,?,13.2,-38.1,28.6
COc1cccc(-c2noc(C3CCCN(C(=O)Cc4ccccc4)C3)n2)c1 (configuration not stated),-7.0,-0.3,10.6*,-1.7,0.5
COc1ccc2c(c1)c(=O)oc1cc(O)ccc12,0.5,2.3,-0.1,-0.1,-0.4
CCCCn1nc(-c2ccccc2)c2nc3ccccc3nc21,.,.,25.1*,.,.
N#C/C(=C\c1ccc(-c2ccc(C(=O)O)cc2)o1)C(=O)NCC1CCCO1 (configuration not stated),-0.7,0.9,4.5,5.5,0.1
CCC(C)NC(=O)CSc1nc2ccccc2c(=O)n1-c1c(C)n(C)n(-c2ccccc2)c1=O (configuration not stated),0.3,-4.9,100.2*,-13.2,-3.0
O=C(c1ccc(F)cc1F)N1CCCc2ccccc21,-8.5,2.4,-0.8,-7.6,-0.6
Cc1cc(NC(=O)CSc2nnc(-c3ccc(Br)o3)n2Cc2ccccc2)no1,3.5,3.8,12.5*,-13.6,3.1
CNC(=S)NNC(=O)c1sc(-c2cc(C)on2)nc1C,.,.,1.7,.,.
O=[n+]1c2c(n([O-])c3cc(F)c(N4CCCC4)cc31)CCCC2,79.1*,-18.1,2.5,-84.1,39.1
O=C(O)CCNS(=O)(=O)c1ccc2c(c1)OCCCO2,-1.5,6.2,12.8*,-1.5,-0.7
SMILES,cardiac RTF act,Keap1-Nrf2 PPI,LANA-H2B inh,RTF Ca sens inh,LANA DNA inh
OCCC1CN(Cc2ccccc2-c2ccco2)CCN1Cc1ccccc1 (configuration not stated),10.2,-5.9,-0.9,7.7,-1.0
CC(C)NC(=O)c1cc2nc(-c3ccco3)cc(C(F)(F)F)n2n1,2.4,-5.4,-7.0,-3.5,0.5
O=C(NCc1cccs1)c1cnc2ccccn2c1=O,1.4,-3.8,9.8*,-5.6,-1.6
O=C1CC(=O)N(Cc2ccco2)C(=S)N1,-1.7,3.4,-9.4,-7.5,71.1*
COc1ccc2oc(C(=O)N3CCN(C(=O)c4ccco4)CC3)c(C)c2c1,0.1,-3.9,19.9*,4.7,0.0
CCOc1ccc(S(=O)(=O)N2CCOCC2)cc1NC(=O)CN1C(=O)NC2(CCCCC2)C1=O,0.1,1.8,23.9*,-4.9,-0.5
CC(C)(C)OC(=O)C[C@H]1C/C=C\C[C@H](CC(=O)N[C@H](CO)Cc2ccccc2)C(=O)N[C@H](Cc2ccccc2)COC1=O,-3.8,-4.4,82.6*,-3.0,-0.5
COc1ccc(C(C)(C)C)cc1NC(=O)CCc1c(C)noc1C,-6.9,-2.8,30.0*,-3.7,-0.1
CCOc1ccc(NC(=O)/C(C#N)=C/c2ccc(N3CCCC3)c(C)c2)cc1,67.1*,-5.6,-6.2,-50.6,1.8
N#C/C(=C\c1ccc(OCCN2CCOCC2)cc1)C(=O)Nc1ccccc1,0.8,-1.1,0.7,-4.9,-0.1
Cc1ccc(NC(=S)N2CCCC(CO)C2)c(C)c1 (configuration not stated),4.5,-5.1,29.5*,-4.7,0.0
Cc1onc(-c2ccccc2)c1C(=O)Nc1cccc2nsnc12,1.0,-5.6,-3.8,0.4,116.4*
CC(C)=CCC[C@](C)(OC1OC(COC2OCC(O)C(O)C2O)C(O)C(O)C1O)C1CC[C@]2(C)C1C(O)CC1[C@@]3(C)CCC(O[C@@H]4O[C@H](CO)C(O)C(O)C4O[C@@H]4OC(CO)C(O)C(O)C4O)C(C)(C)C3CC[C@]12C (some centres not stated),-5.3,-4.1,2.9,-10.2,-3.7
O=C1CC(=O)N(Cc2cccs2)C(=O)N1,5.3,-25.2,1.5,-2.2,-1.6
Cc1ccc(N(C(=O)CCC(=O)Nc2ccccn2)C(C(=O)NC(C)C)c2ccc(F)cc2)cc1 (configuration not stated),-3.2,-4.6,17.9*,2.5,-0.5
CC1CCN(CCCNC(=O)c2ccc(Cn3c(=S)[nH]c4ccc(Br)cc4c3=O)cc2)CC1,.,.,2.0,.,.
CC1CCCCC1NC(=O)CCCn1c(=S)[nH]c2ccsc2c1=O (configuration not stated),-2.3,-0.7,4.5,-6.5,-0.3
COc1cc2c(cc1OC)C(SC)=NC1(CCCC1)C2,-2.8,-2.1,0.9,-15.4,-0.4
Cc1ccc(OCC(=O)NCCCNC(=O)COc2ccc(C)cc2)cc1,-4.9,1.4,.,-5.5,0.3
N#C/C(=C\c1ccc(N2CCOCC2)o1)C(=O)NCCc1ccccc1,64.5*,-85.7,-32.7,-88.2,-27.3
CSc1nc(=S)n(-c2cc(C)ccc2C)c(C)c1C(C)=O,-9.0,-6.2,2.0,-10.9,1.0
COCCNC(=O)C(=O)NNC(=O)COc1ccc(OC)cc1,0.8,-8.2,19.6*,-6.2,-2.3
Cc1nc(-c2ccc(S(=O)(=O)N3CCN(C4c5ccccc5-c5ccccc54)CC3)s2)cs1,11.7,-2.3,-0.1,2.5,0.7
Cc1ccc2nc3c(cc(C(=O)NCC4CCCO4)c(=N)n3CCCOC(C)C)c(=O)n2c1 (configuration not stated),-0.3,0.4,18.1*,-8.8,1.7

# Assay outcomes: PubChem BioAssay, several laboratories
